Reference: PubChem BioAssay (NCATS)
Inconclusive results are not listed. Activity calls are given as the source filed them. Calls follow the shape of the dose curve; as a rule, active = well fitted cell-killing curve with a large enough effect; inconclusive = small, poorly fitted or top-dose-only effect, or effect the other way; inactive = no such curve, though single readings can be large or run the other way.

Assay: Quantitative highthroughput screen to assess conditional lethalithy of SEM cells grown in Human Plasma-Like Medium with dialyzed fetal bovine serum (HPLM+ds) (AID 1963882)
Details: SEM B-ALL cells in HPLM+ds, CellTiter-Glo viability, 48 h; series mostly up to 45.8 µM; viability: at the top concentration
How it was run: (§1)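 Each medium arm—HPLM with 10% dialyzed FBS, or RPMI1640 with 5 mM glucose and 10% untreated or dialyzed FBS—was screened against an 11-point, 3-fold compound titration for 48 h at 37 °C, with CellTiter-Glo luminescence as endpoint.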
Also: nearly all actives have a fitted effect of over 35% in size.

SMILES | viability
C#C[C@]1(O)C=C[C@@H]2[C@@H]3CCC4=CC(=O)CC[C@@H]4[C@H]3CC[C@@]21CC | 113% (inactive)
COC1(CS(=O)c2ccccc2)CCN(CCc2c[nH]c3ccc(F)cc23)CC1 (stereo unspecified) | 86.7% (inactive)
C1=C2CCCN[C@H]2[C@@H]2C[C@H]1[C@@H]1CCCCN1C2 | 97.3% (inactive)

Assay: Quantitative highthroughput screen to assess conditional lethalithy of SEM cells grown in RPMI1640 with unreated serum (RPMI+s) (AID 1963883); also: potency is read from the fitted curve at half-maximal effect;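 as to viability: 100% = DMSO wells and 0% = empty wells without cells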
Details: SEM B-ALL cells, CellTiter-Glo viability, 48 h; series mostly up to 45.8 µM; viability: at the top concentration
How it was run: as §1

SMILES | viability | Potency
CC(C)(C)c1cc(C=C(C#N)C#N)cc(Br)c1O | 100% (inactive) | 
NC1=NC(=O)N2CC12 (stereo unspecified) |  | 1870 nM (active)
Cc1ccccc1-n1c(Cn2cnc3c(N)ncnc32)nc2cccc(C)c2c1=O |  | 1180 nM (active)
c1ccc2c(CN3CCNCC3)cccc2c1 | 95.2% (inactive) | 
CC(C)N[C@@H]1CCn2c(=O)[nH]c3cccc(c32)[C@@H]1O | 92.9% (inactive) | 
CC(C)(O)C=CC(=O)[C@](C)(O)[C@H]1[C@H](O)C[C@]2(C)[C@@H]3CC=C4[C@@H](C=C(O)C(=O)C4(C)C)[C@]3(C)C(=O)C[C@@]12C |  | 46.9 nM (active)
CC(=O)OCC1=C(C(=O)O)N2C(=O)[C@@H](N)[C@@H]2SC1 | 83.3% (inactive) | 
C[C@@H]1[C@@H](C(=O)C[C@H]2O[C@@H]3O[C@]4(C)CC[C@@H]5[C@H](C)CC[C@@H]([C@H]2C)[C@@]35OO4)O[C@@H]2O[C@]3(C)CC[C@H]4[C@H](C)CC[C@@H]1[C@@]24OO3 |  | 14800 nM (active)
CC(O)(CS(=O)(=O)c1ccc(F)cc1)C(=O)Nc1ccc(C#N)c(C(F)(F)F)c1 (stereo unspecified) |  | 14800 nM (active)
C[C@]12CC[C@H]3[C@@H](CCC4=CC(=O)CC[C@@]43C)[C@H]1CC[C@H]2O | 85.2% (inactive) | 
CC=C(C)C(=O)O[C@H]1C(C)=C2[C@@H]3OC(=O)[C@@](C)(O)[C@@]3(O)[C@@H](OC(=O)CCC)C[C@](C)(OC(C)=O)[C@@H]2[C@@H]1OC(=O)CCCCCCC |  | 33.2 nM (active)
C#C[C@]1(O)C=C[C@@H]2[C@@H]3CCC4=CC(=O)CC[C@@H]4[C@H]3CC[C@@]21CC | 97.7% (inactive) | 
C[C@]12CC[C@H]3[C@@H](CCC4=CC(=O)CC[C@@]43C)[C@H]1CC[C@H]2OC(=O)CCC1CCCC1 | 84.8% (inactive) | 
C1=C2CCCN[C@H]2[C@@H]2C[C@H]1[C@@H]1CCCCN1C2 | 103% (inactive) | 
C[C@]12CC[C@@H]3[C@@H](CCC4=CC(=O)CC[C@@H]43)[C@@H]1CC[C@@H]2OC(=O)CCc1ccccc1 | 98.4% (inactive) | 
Cc1c(N)nc([C@H](CC(N)=O)NC[C@@H](N)C(N)=O)nc1C(=O)N[C@H](C(=O)N[C@@H](C)[C@H](O)[C@@H](C)C(=O)N[C@@H](C(=O)NCCc1nc(-c2nc(C(=O)NCCC[S+](C)C)cs2)cs1)[C@@H](C)O)C(O[C@H]1O[C@H](CO)[C@H](O)[C@@H](O)[C@@H]1O[C@H]1O[C@H](CO)[C@@H](O)[C@H](OC(N)=O)[C@H]1O)c1cnc[nH]1 (stereo partly specified) |  | 3320 nM (active)
C=CCON=C(C[C@H]1O[C@@H]2O[C@]3(C)CC[C@@H]4[C@H](C)CC[C@@H]([C@H]1C)[C@@]24OO3)[C@H]1O[C@@H]2O[C@]3(C)CC[C@H]4[C@H](C)CC[C@@H]([C@@H]1C)[C@@]24OO3 |  | 1050 nM (active)
CNC(=O)c1ccc(N2C(=S)N(c3ccc(C#N)c(C(F)(F)F)c3)C(=O)C23CCC3)cc1F | 101% (inactive) | 
